TcdB GH inh – TcdB glycohydrolase inhibitors, primary screen, biochemical, single point, plate reader | Toxin B (Clostridioides difficile), P18177 | TcdB glycohydrolase enzymatic assay | inhibition, % at 9.99 µM | 350,000 compounds, 0.24% hits; in the data active = inhibition above about 10%
MazEF act – activators of E. coli MazEF toxin-antitoxin RNase, primary screen, biochemical, fluorescence, uHTS. Endoribonuclease toxin MazF (Escherichia coli (strain K12)), P0AE70. FAM/BHQ RNA-DNA oligo cleavage fluorescence, 5 h. activation, % at 20 µM. 350,000 compounds, 0.32% hits; in the data active = activation above about 50%
PfHsp40 yeast – rescue of yeast from PfHsp40 toxicity, primary screen, S. cerevisiae, ATP luminescence | 340,000 compounds, 0.68% hits | growth rescue, % at 12.5 µM | AID 504582, 2011 | S. cerevisiae expressing PfHsp40, growth rescue; in the data active = growth rescue above about 28%, passing the limit was not always enough;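 also: yeast W303a lacking pdr1 and pdr3 grown in galactose medium; growth measured after three days at 30 °C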
RN4220 kill – growth inhibition of S. aureus RN4220, primary screen, OD600; 16 h; inhibition, % (test concentration not listed); 330,000 compounds, 0.33% hits; in the data active = inhibition above about 85%;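 also: plate controls were untreated cells for no effect and reference antibiotic for full effect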
ugtP null kill – growth inhibition of ugtP-null S. aureus, primary screen, RN4220 ugtP deletion, OD600. 330,000 compounds, 0.54% hits. growth inhibition, % (concentration not given with the values). 16 h. AID 1259309, 2017; in the data active = growth inhibition above about 68%;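 also: plate controls were untreated wells for no effect and antibiotic for full effect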
Mtb hypoxia rep – PubChem AID 1159583. M. tuberculosis hypoxia-regulated fluorescent reporter, fluorescence. fluorescence inhibition, % (test concentration not listed). 300,000 compounds, 0.1% hits; in the data active = fluorescence inhibition mostly above about 23%, no sharp cut-off; inactive = mostly below about 17%
An asterisk follows results filed as active; / = no result given; + = active, no number; ! = not active in a repeat. Sampled rows, rich in hits. Any-hit rate of the full collection: about 1.3%.

SMILES | TcdB GH inh | MazEF act | PfHsp40 yeast | RN4220 kill | ugtP null kill | Mtb hypoxia rep
O=C(NCc1ccc2c(c1)OCO2)[C@@H]1[C@@H](CO)[C@@H]2Cn3c(cccc3=O)[C@H]1N2Cc1ccncc1 | 0.6 | / | / | / | / | /
O=C(O)CCCN1C(=O)/C(=C\c2ccc(-c3nc4ccccc4s3)o2)SC1=S | -0.4 | -29.6 | 1.2 | 46.6 | 100.1* | 12.2
COc1cc(/C=N/N=C(N)N)ccc1OCc1ccccc1Cl | 0.0 | 8.0 | 1.0 | / | / | /
O=C(Cc1ccccc1)N1C[C@@H]2[C@H](c3ccccc31)[C@H](CO)N2C(=O)C1CCCCC1 | 2.4 | / | / | / | / | /
Cc1ccc(C2CC=C(C(=O)O)CN2S(=O)(=O)c2ccc(C)cc2)cc1 (configuration not stated) | / | / | / | 6.4 | 2.3 | 5.8
O=C(O)C1CCCCC1C(=O)Nc1ccc(S(=O)(=O)N2CCCC2)cc1 (configuration not stated) | -2.7 | -2.9 | 116.0* | 3.8 | 8.8 | 5.5
O=C(NCc1cccs1)C1CCN(S(=O)(=O)N2CCCC2)CC1 | / | 7.6 | 32.6* | 4.0 | 11.0 | 2.2
Cc1ccc(N=Nc2c(O)n(CN3CCOCC3)c3ccccc23)cc1 | / | 56.7* | 0.3 | 1.5 | -12.4 | -0.1
Cc1ccc(C(NC(=O)C(C)C)c2cc([N+](=O)[O-])c3cccnc3c2O)cc1 (configuration not stated) | / | -5.6 | -1.5 | 91.6* | 95.1* | 6.0
CCC(=O)N1C[C@H](O)COC[C@H]2O[C@@H](CC(=O)NC)CC[C@@H]21 | 0.5 | / | / | / | / | /
COc1cccc(-c2cc3nc(-c4ccccc4)cc(N4CCCC(O)C4)n3n2)c1 (configuration not stated) | / | 5.5 | 72.1* | -11.5 | -22.9 | 13.2
COc1ccc(OC)c(N=c2oc3c(OC)cccc3cc2C(=O)NCc2ccco2)c1 | / | 75.5* | -1.6 | 3.5 | -2.2 | 9.5
CCCCN(C(=O)c1ccco1)c1c(N)n(CCC)c(=O)[nH]c1=O | 0.5 | 2.3 | -1.5 | 2.5 | 4.5 | 28.1*
O=C(NNC(=O)c1ccccc1OCc1ccc(F)cc1)c1ccccc1O | 1.8 | -3.8 | 43.2* | 1.5 | 5.6 | -0.1
COc1ccc(Cc2c(Cl)ncnc2Cl)cc1 | 1.0 | 1.8 | -0.9 | 4.3 | 3.5 | 5.5
Cc1cc(NS(=O)(=O)c2ccc(C(C)C)cc2)no1 | -1.2 | -1.6 | -0.8 | 6.9 | 4.7 | -7.4
COc1cccc(/C=N/Nc2nccnc2Cl)c1O | -3.9 | -7.6 | 88.5* | / | / | /
Cc1ccc([N+](=O)[O-])cc1 | -0.7 | 13.3 | -0.3 | 0.8 | 7.3 | 10.2
C[C@@H]1CN([C@@H](C)CO)C(=O)c2cc(NS(=O)(=O)c3cn(C)cn3)ccc2O[C@@H](C)CCCCO[C@@H]1CN(C)S(=O)(=O)c1ccc(Cl)cc1 | 0.2 | / | / | / | / | /
Cn1nc2c3cc(F)ccc3n(Cc3ccc(F)cc3)cc-2c1=O | / | 3.5 | 0.8 | 1.1 | 3.1 | -2.2
COCC#Cc1ccc([C@H]2[C@@H](CO)N3CCCCN(C(=O)Nc4cc(F)ccc4F)C[C@H]23)cc1 | 0.3 | / | / | / | / | /
Oc1ccc(O)c2c1C1(Cl)C(Cl)=C(Cl)C2(Cl)C1(Cl)Cl | -2.3 | 13.0 | 82.7* | 50.1 | 77.6 | 15.0
CN(C)C=Cc1onc(-c2c(F)cccc2Cl)c1C#N | / | / | / | -0.2 | -13.5 | 1.2
O=c1ccc(-c2n[nH]c(=S)n2-c2ccc(F)c(Cl)c2)n[nH]1 | 2.7 | -11.7 | 52.0* | 3.7 | 3.9 | 7.4
CC(C)NC(=O)Nc1ccc2c(c1)C(=O)N([C@H](C)CO)C[C@@H](C)[C@H](CN(C)S(=O)(=O)c1cccs1)OCCCC[C@H](C)O2 | 0.6 | / | / | / | / | /
SMILES | TcdB GH inh | MazEF act | PfHsp40 yeast | RN4220 kill | ugtP null kill | Mtb hypoxia rep
Cc1ccc(NC(=O)CCC(=O)NN=Cc2cccs2)cc1 | / | / | / | 0.9 | -1.5 | 3.8
O=c1[nH][nH]c(=O)c2c1[nH]c(=S)n2Cc1ccccc1 | 11.8* | 11.9 | -0.8 | 1.6 | -3.7 | 3.7
Cn1c(=O)n(C)c2cc(C=NNC(=S)NCc3ccccc3)ccc21 | / | / | / | 16.3 | 28.4 | 4.9
CC(/C=N/n1c(COc2ccccc2)n[nH]c1=S)=C\c1ccccc1 | 0.9 | -1.3 | 66.6* | / | / | /
O=[N+]([O-])c1ccc(C=CC=Cc2ccccc2)cc1 | 1.2 | 68.0* | / | / | / | /
CC(C)OC(=O)c1cc(NC(=S)Nc2ccc([N+](=O)[O-])cc2)cc(C(=O)OC(C)C)c1 | / | 3.1 | -0.1 | 100.0* | 99.9* | 13.0
Cc1c(Cl)cccc1NC(=S)NCCC(c1ccccc1)c1ccccc1 | / | -1.4 | 54.4* | -8.8 | 17.1 | /
Cc1ccccc1C(=O)Nc1nnc(CC(=O)NN=Cc2cn(Cc3ccccc3)c3ccccc23)s1 | / | / | / | 12.5 | 4.4 | 5.4
CCOC(=O)[C@H]1[C@H]2COc3ccccc3[C@@H]2N2C(=O)CN(Cc3ccc(C)cc3)C(=O)[C@@]12C | 1.4 | 542.4* | 1.8 | / | / | /
NC(N)=NC(=O)c1nc(Cl)c(N)nc1N | 1.4 | 1.1 | 0.0 | 9.0 | 98.1*! | 7.1
O=[N+]([O-])c1ccc(-c2nc(Nc3cccc(O)c3)c3ccccc3n2)cc1 | 1.7 | 123.2* | 0.0 | 84.9* | 82.7* | 10.8
O=C(c1ccc(N2CCN(C(=O)c3ccccc3Br)CC2)cc1)c1cccc(F)c1 | 1.9 | -13.0 | 34.4* | -0.4 | 6.9 | 3.7
Cc1ccc(C(=O)O)cc1NC(=S)NC(=O)c1ccc(-c2ccccc2)cc1 | -0.5 | -17.8 | 113.0* | 20.3 | 2.6 | 0.6
CNc1ccc2oc(CC3O[C@@]4(CCC3C)OC(C(C)C(=O)c3ccc[nH]3)C(C)CC4C)nc2c1C(=O)O (some centres not stated) | / | / | / | 96.4* | 99.5* | /
O=C(c1cccc(F)c1)N1CCC(N2CCCCCC2)CC1 | / | 5.1 | 0.4 | 3.5 | 0.2 | /
N#CC(=NNc1cccc(Cl)c1)C(=O)c1ccccc1 | / | / | / | 100.1* | 100.0* | 4.4
CCN1C(=O)C2C(c3ccc(-c4ccc(F)cc4)cc3)N[C@@](C)(C(=O)OC)C2C1=O (some centres not stated) | / | / | / | 7.3 | 5.3 | 21.1
Cc1ccc(-n2c(SCC(=O)O)nc3c(sc(=S)n3-c3ccc(C)c(C)c3)c2=O)cc1 | 30.2* | 3.0 | -0.1 | 5.6 | 6.8 | 0.4
COC(=O)c1ccc(-n2c(C)ccc2-c2ccccc2)cc1 | 2.7 | -8.1 | 0.9 | -0.5 | 97.1* | 10.8
C[C@]12C=CC(=O)C=C1CC[C@@H]1[C@@H]2CC[C@]2(C)C(=O)CC[C@@H]12 | 0.7 | 1.4 | 48.1* | / | / | /
COc1cccc(C=NNC(=O)c2cc(-c3cccn3C)n[nH]2)c1O | / | / | / | 5.3 | -6.7 | 5.7
Cc1noc(C)c1S(=O)(=O)Nc1ccc2c(c1)C(=O)N([C@@H](C)CO)C[C@@H](C)[C@H](CN(C)C(=O)c1ccccc1)OCCCC[C@H](C)O2 | -1.5 | / | / | / | / | /
Cc1cccn2c(=O)c3cc(C#N)c(=NC(=O)c4ccccc4)n(Cc4ccco4)c3nc12 | -4.4 | -54.4 | 0.4 | -4.8 | -8.6 | -1.3
O=c1c2ccccc2sn1-c1ccc(F)cc1 | -2.2 | -8.8 | 101.8* | 28.7 | 47.5 | 2.2
COc1cc(OC)c(C#N)c(S(=O)(=O)Cc2ccccc2)c1 | / | 0.3 | 64.1* | 10.4 | 4.6 | -5.0
